Residue numbers refer to the chain shown, from its start.
Tests used:
Assay in all cases: PBM; 200 nM protein, PBS
Conditions in all cases: dsDNA, one strand shown
[1] = target: T1, SIX6 (Homo sapiens, UniProt O95475 114-200, L167I)
T1 sequence: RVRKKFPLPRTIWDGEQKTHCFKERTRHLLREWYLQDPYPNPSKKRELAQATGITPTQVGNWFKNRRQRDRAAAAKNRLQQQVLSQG

[2] = target: T2, SIX6 (Homo sapiens, UniProt O95475 114-200, L143V)
T2 sequence: T1 sequence with L30V, I54L

[3] = target: T3, SIX6 (Homo sapiens, UniProt O95475 114-200, H141N)
T3 sequence: T1 sequence with H28N, I54L

[4] = target: T4, SIX6 (Homo sapiens, UniProt O95475 114-200, T165P)
T4 sequence: T1 sequence with T52P, I54L

[5] = target: T5, SIX6 (Homo sapiens, UniProt O95475 114-200, L167M)
T5 sequence: T1 sequence with I54M

[6] = target: T6, SIX6 (Homo sapiens, UniProt O95475 114-200, L143M)
T6 sequence: T1 sequence with L30M, I54L

[7] = target: T7, SIX6 (Homo sapiens, UniProt O95475 114-200, L143I)
T7 sequence: T1 sequence with L30I, I54L

[8] = target: T8, SIX6 (Homo sapiens, UniProt O95475 114-200, T165G)
T8 sequence: T1 sequence with T52G, I54L

[9] = target: T9, SIX6 (Homo sapiens, UniProt O95475 114-200, T139Q)
T9 sequence: T1 sequence with T26Q, I54L

[10] = target: T10, SIX6 (Homo sapiens, UniProt O95475 114-200, T165A)
T10 sequence: T1 sequence with T52A, I54L

[11] = target: T11, SIX6 (Homo sapiens, UniProt O95475 114-200, L167V)
T11 sequence: T1 sequence with I54V

[12] = target: T12, SIX6 (Homo sapiens, UniProt O95475 114-200)
T12 sequence: T1 sequence with I54L

[13] = target: T13, SIX6 (Homo sapiens, UniProt O95475 114-200, T165I)
T13 sequence: T1 sequence with T52I, I54L

| Sequence | binding signal [1] | binding signal [2] | binding signal [3] | binding signal [4] | binding signal [5] | binding signal [6] | binding signal [7] | binding signal [8] | binding signal [9] | binding signal [10] | binding signal [11] | binding signal [12] | binding signal [13] |
| --- | --- | --- | --- | --- | --- | --- | --- | --- | --- | --- | --- | --- | --- |
| CCATATAC | 10.3 upbm affinity estimate (log intensity, higher = more binding, comparable within an allelic series) | 10.1 upbm affinity estimate (log intensity, higher = more binding, comparable within an allelic series) | 10.3 upbm affinity estimate (log intensity, higher = more binding, comparable within an allelic series) | 9.82 upbm affinity estimate (log intensity, higher = more binding, comparable within an allelic series) | 10.3 upbm affinity estimate (log intensity, higher = more binding, comparable within an allelic series) | 10.4 upbm affinity estimate (log intensity, higher = more binding, comparable within an allelic series) | 10.1 upbm affinity estimate (log intensity, higher = more binding, comparable within an allelic series) | 10.4 upbm affinity estimate (log intensity, higher = more binding, comparable within an allelic series) | 10.5 upbm affinity estimate (log intensity, higher = more binding, comparable within an allelic series) | 10.3 upbm affinity estimate (log intensity, higher = more binding, comparable within an allelic series) | 10.2 upbm affinity estimate (log intensity, higher = more binding, comparable within an allelic series) | 10.4 upbm affinity estimate (log intensity, higher = more binding, comparable within an allelic series) | 10.3 upbm affinity estimate (log intensity, higher = more binding, comparable within an allelic series) |
| ATGTATCG | 11 upbm affinity estimate (log intensity, higher = more binding, comparable within an allelic series) | 10.3 upbm affinity estimate (log intensity, higher = more binding, comparable within an allelic series) | 11 upbm affinity estimate (log intensity, higher = more binding, comparable within an allelic series) | 10 upbm affinity estimate (log intensity, higher = more binding, comparable within an allelic series) | 10.6 upbm affinity estimate (log intensity, higher = more binding, comparable within an allelic series) | 10.8 upbm affinity estimate (log intensity, higher = more binding, comparable within an allelic series) | 10.4 upbm affinity estimate (log intensity, higher = more binding, comparable within an allelic series) | 11 upbm affinity estimate (log intensity, higher = more binding, comparable within an allelic series) | 11.1 upbm affinity estimate (log intensity, higher = more binding, comparable within an allelic series) | 11 upbm affinity estimate (log intensity, higher = more binding, comparable within an allelic series) | 10.7 upbm affinity estimate (log intensity, higher = more binding, comparable within an allelic series) | 10.9 upbm affinity estimate (log intensity, higher = more binding, comparable within an allelic series) | 10.8 upbm affinity estimate (log intensity, higher = more binding, comparable within an allelic series) |
| ACTGCCGG | 9.01 upbm affinity estimate (log intensity, higher = more binding, comparable within an allelic series) | 9.11 upbm affinity estimate (log intensity, higher = more binding, comparable within an allelic series) | 9.15 upbm affinity estimate (log intensity, higher = more binding, comparable within an allelic series) | 9.02 upbm affinity estimate (log intensity, higher = more binding, comparable within an allelic series) | 9.04 upbm affinity estimate (log intensity, higher = more binding, comparable within an allelic series) | 9.15 upbm affinity estimate (log intensity, higher = more binding, comparable within an allelic series) | 9.19 upbm affinity estimate (log intensity, higher = more binding, comparable within an allelic series) | 9.17 upbm affinity estimate (log intensity, higher = more binding, comparable within an allelic series) | 9.29 upbm affinity estimate (log intensity, higher = more binding, comparable within an allelic series) | 9.08 upbm affinity estimate (log intensity, higher = more binding, comparable within an allelic series) | 9.11 upbm affinity estimate (log intensity, higher = more binding, comparable within an allelic series) | 9.23 upbm affinity estimate (log intensity, higher = more binding, comparable within an allelic series) | 9.16 upbm affinity estimate (log intensity, higher = more binding, comparable within an allelic series) |
| ATTATACC | 10.8 upbm affinity estimate (log intensity, higher = more binding, comparable within an allelic series) | 10.3 upbm affinity estimate (log intensity, higher = more binding, comparable within an allelic series) | 10.7 upbm affinity estimate (log intensity, higher = more binding, comparable within an allelic series) | 10.1 upbm affinity estimate (log intensity, higher = more binding, comparable within an allelic series) | 10.5 upbm affinity estimate (log intensity, higher = more binding, comparable within an allelic series) | 10.8 upbm affinity estimate (log intensity, higher = more binding, comparable within an allelic series) | 10.3 upbm affinity estimate (log intensity, higher = more binding, comparable within an allelic series) | 10.8 upbm affinity estimate (log intensity, higher = more binding, comparable within an allelic series) | 10.8 upbm affinity estimate (log intensity, higher = more binding, comparable within an allelic series) | 10.7 upbm affinity estimate (log intensity, higher = more binding, comparable within an allelic series) | 10.5 upbm affinity estimate (log intensity, higher = more binding, comparable within an allelic series) | 10.7 upbm affinity estimate (log intensity, higher = more binding, comparable within an allelic series) | 10.6 upbm affinity estimate (log intensity, higher = more binding, comparable within an allelic series) |
| GCCGCCCC | 9.02 upbm affinity estimate (log intensity, higher = more binding, comparable within an allelic series) | 9.06 upbm affinity estimate (log intensity, higher = more binding, comparable within an allelic series) | 8.99 upbm affinity estimate (log intensity, higher = more binding, comparable within an allelic series) | 9.17 upbm affinity estimate (log intensity, higher = more binding, comparable within an allelic series) | 9.05 upbm affinity estimate (log intensity, higher = more binding, comparable within an allelic series) | 9.03 upbm affinity estimate (log intensity, higher = more binding, comparable within an allelic series) | 8.92 upbm affinity estimate (log intensity, higher = more binding, comparable within an allelic series) | 9.03 upbm affinity estimate (log intensity, higher = more binding, comparable within an allelic series) | 8.98 upbm affinity estimate (log intensity, higher = more binding, comparable within an allelic series) | 9.08 upbm affinity estimate (log intensity, higher = more binding, comparable within an allelic series) | 8.99 upbm affinity estimate (log intensity, higher = more binding, comparable within an allelic series) | 8.93 upbm affinity estimate (log intensity, higher = more binding, comparable within an allelic series) | 9.05 upbm affinity estimate (log intensity, higher = more binding, comparable within an allelic series) |
| AAGATATC | 11.2 upbm affinity estimate (log intensity, higher = more binding, comparable within an allelic series) | 10.4 upbm affinity estimate (log intensity, higher = more binding, comparable within an allelic series) | 11.2 upbm affinity estimate (log intensity, higher = more binding, comparable within an allelic series) | 10.1 upbm affinity estimate (log intensity, higher = more binding, comparable within an allelic series) | 10.7 upbm affinity estimate (log intensity, higher = more binding, comparable within an allelic series) | 11 upbm affinity estimate (log intensity, higher = more binding, comparable within an allelic series) | 10.3 upbm affinity estimate (log intensity, higher = more binding, comparable within an allelic series) | 11.1 upbm affinity estimate (log intensity, higher = more binding, comparable within an allelic series) | 11.1 upbm affinity estimate (log intensity, higher = more binding, comparable within an allelic series) | 11 upbm affinity estimate (log intensity, higher = more binding, comparable within an allelic series) | 11 upbm affinity estimate (log intensity, higher = more binding, comparable within an allelic series) | 10.9 upbm affinity estimate (log intensity, higher = more binding, comparable within an allelic series) | 10.9 upbm affinity estimate (log intensity, higher = more binding, comparable within an allelic series) |
